# Compounds with a hit are over-represented: about 19% of the library has one in this group of screens.
# TDP1 cell CPT: DT40-hTDP1 cell growth loss with CPT; chicken DT40 Tdp1-/-;hTDP1 cells + 20 nM CPT, ATP luminescence, 48 h; Potency, µM (top dose mostly 46.2 µM), for inactives: top-dose activity change, negative = growth inhibition, most hits filed as inhibitors; 12% of 420,000 active; AID 686979; note: potency is the fitted concentration of half-maximal effect; nearly all actives have a fitted effect of over 55% in size
#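 Cell growth measured by CellTiter-Glo luminescence after a minimum 48 h, 37 C compound exposure with 20 nM CPT in Tdp1-knockout DT40 cells stably expressing hTDP1, seeded 400/well; qHTS titration format.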
# HT1080 IDH1KD tx: toxicity to HT-1080 IDH1 knockdown cells (counter line); HT-1080 IDH1 knockdown viability, ATP luminescence, 48 h; Potency, µM (highest dose often 46.1 µM), for inactives: top-dose activity, negative = toxicity, actives largely listed as cytotoxic; 2% of 360,000 active; AID 686971;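 note: potency is the fitted concentration of half-maximal effect; 0% = DMSO wells and -100% = cell-free medium wells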
#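 Cytotoxicity counter-line: IDH1KD HT-1080, 48 h, CellTiter-Glo. Curves classed by r2, magnitude and activity.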
# IL-1B inflam inh: inflammasome signaling inhibition, IL-1 beta readout. THP-1 LPS/ATP IL-1B secretion, AlphaLISA, 16 h; hits give low values. activity change, % at 57.5 µM. 4.7% of 360,000 active; in the data active = activity change below about -50%; inconclusive = mostly about -30% to -49%
#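 THP-1 cells pretreated 1 hr with compounds (up to 57.5 uM final), then stimulated with LPS (250 ng/mL final) plus ATP (1.25 mM final); secreted IL-1B measured by AlphaLISA after 16 hr, decreased signal indicating inhibition.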
# DT40 TDP1 no CPT: qHTS for Inhibitors of human tyrosyl-DNA phosphodiesterase 1 (TDP1): qHTS in cells in absence of CPT | DT40 Tdp1-/- hTDP1 cells, no CPT, ATP luminescence, 48 h | Potency, µM (highest dose often 46.2 µM), without a hit: at the highest dose activity change, negative = growth inhibition, actives largely listed as inhibitors | 15% of 420,000 active | AID 686978, 2013; note: potency is the fitted concentration of half-maximal effect; nearly all actives have a fitted effect of over 55% in size
#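 Stably hTDP1-transfected Tdp1-null chicken DT40 cells were treated with library compounds minus camptothecin and grown for at least 48 hr at 37 °C, after which cellular ATP was quantified by luminescence.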
# HT1080-NT tox: kills 2HG-producing HT-1080-NT fibrosarcoma cells | HT-1080-NT fibrosarcoma viability, CellTiter-Glo ATP luminescence, 48 h | Potency, µM (series often up to 46.1 µM), for inactives: top-dose activity, negative = less viability, most hits filed as cytotoxic | 1.6% of 360,000 active;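 note: NT is the 2HG producing partner of a matched IDH1 knockdown line; potency is the fitted concentration of half-maximal effect; 0% = DMSO-treated cells and -100% = media-only wells without cells; nearly all actives have a fitted effect of over 55% in size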
#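 HT-1080-NT; 750 cells/well; 5% FBS RPMI; 48 h compound, 37 degrees C; CellTiter-Glo luminescence; curve fitting and curve-class assignment.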
# An asterisk follows results filed as active; i = inactive; ? = inconclusive; nt = not tested or not shown. Unless noted, calls come from the whole dose curve; as a rule, active = well fitted curve in the direction sought with a large enough effect; inconclusive = small, poorly fitted or top-dose-only effect, or another doubt; inactive = no such curve, though single readings can be large; an effect the other way counts as inactive or inconclusive. Unless noted, % is set by controls: 0 for no effect and ±100 for the full control effect.
SMILES,TDP1 cell CPT,HT1080 IDH1KD tx,IL-1B inflam inh,DT40 TDP1 no CPT,HT1080-NT tox
Cc1ccccc1N1C(=O)CN(Cc2sccc2C)C1=S,2.0%,1.4%,22.0,-20.3%,6.7%
COc1ccc(N2CC(C(=O)OCC(=O)Nc3cccc(C)c3)CC2=O)cc1 (centres undefined),-8.8%,11.2%,-14.2,-12.3%,-1.3%
O=C(Nc1ccccc1)[C@@H]1CC=C[C@@H]2CCN(C3CCCCC3)C(=O)[C@@H]21,?,10.0%,-12.6,?,12.7%
COc1cc(CC(=O)OCC(=O)c2ccc(F)cc2)cc(OC)c1OC,4.0%,2.1%,8.5,8.5%,2.8%
S=c1nc[nH]c2c1sc1nc(N3CCOCC3)c3c(c12)CCCC3,?,-2.6%,-6.6,23.1µM*,14.7%
O=C(Nc1cccc(Br)c1)N1CCC(CN2CCCCCC2)CC1,?,nt,nt,-26.1%,nt
NC1=NC[C@H](Cc2ccccc2)N1CC1CCCCC1,10.3µM*,-0.2%,-12.8,11.6µM*,-6.3%
CC(=O)Nc1cc(-c2ccc(N)cc2)cn2c(-c3cccc(C(F)(F)F)c3)cnc12,16.4µM*,-16.9%,-9.9,16.4µM*,-2.5%
Cn1nc(-c2ccccc2)cc1NC(=O)C1CCCCC1,-23.0%,1.3%,-17.3,?,-24.9%
CC(=O)N1CCc2cc(S(=O)(=O)N3CCc4ccccc4C3)ccc21,?,-21.0%,27.1,?,-23.5%
C=C1C(=O)O[C@@H]2[C@H]3O[C@]3(C)CC/C=C(\C)CC[C@@H]12,4.61µM*,18.4µM*,-110.4*,5.17µM*,9.2µM*
O=c1[nH]c2ccc(Br)cc2o1,-0.4%,3.4%,19.0,-16.4%,-3.2%
CN(C)c1cccc(NC(=O)C2Cc3c(-c4ccc(Cl)cc4)ccnc3O2)c1 (centres undefined),?,?,-28.2,?,?
CC(C)N1CCc2c(sc(NC(=O)c3ccc(S(=O)(=O)N4CCOCC4)cc3)c2C#N)C1,23.1µM*,1.2%,-19.6,20.6µM*,-0.3%
Cc1c(Cl)cccc1NC(c1ccc(F)cc1)c1nnc(-c2ccccc2)o1 (centres undefined),?,nt,nt,23.1µM*,nt
COC(=O)c1ccc2c(c1)c(C#Cc1ccccc1)c(-c1ccccc1)n2C,20.6µM*,0.8%,13.3,16.4µM*,7.6%
O=C(O)c1cc(N=Nc2c(O)ccc3ccccc23)cc(C(=O)O)c1,-24.2%,-8.1%,35.5,-4.8%,0.4%
COc1ccccc1CNc1ncnc2c1c(-c1ccccc1)cn2-c1cccc(C)c1,?,nt,nt,-101.6%,nt
CCOC(=O)[C@H]1[C@H]2COc3ccccc3[C@@H]2N2C(=O)c3c(C)cc(C)cc3NC(=O)[C@@]12C,-8.0%,2.6%,-18.3,?,-1.8%
O=C(Nc1nc(-c2ccccc2)cs1)c1cccc([N+](=O)[O-])c1,?,-13.5%,-79.0*,?,-8.8%
CC(C)(C)C1CCc2c(sc(NC(=O)C3CCCO3)c2C(N)=O)C1 (centres undefined),?,?,-9.2,18.4µM*,?
Cn1c(N)c(C(=O)COC(=O)c2cc(-c3ccco3)nc3ccccc23)c(=O)n(C)c1=O,20.6µM*,-11.4%,-24.7,16.4µM*,-16.5%
O=C(C1CCCN(S(=O)(=O)c2cccc3nonc23)C1)N1CCN(c2ccccc2)CC1 (centres undefined),?,-14.1%,-50.6*,22.4µM*,-4.4%
CCc1c(C)nc2cc(-c3cc(OC)cc(OC)c3)nn2c1N1CCN(CCN2CCOCC2)CC1,23.1µM*,1.2%,?,16.4µM*,11.9%
CC(C)(CNC(=O)Cc1ccc(Cl)cc1Cl)N1CCCCC1,-0.1%,11.7%,-8.4,-7.4%,-0.7%
SMILES,TDP1 cell CPT,HT1080 IDH1KD tx,IL-1B inflam inh,DT40 TDP1 no CPT,HT1080-NT tox
O=c1[nH]c(-c2ccccn2)cc2ccccc12,-27.6%,-26.5%,-55.6*,-21.3%,-10.0%
COc1ccc(S(=O)(=O)N2CCCCCC2)cc1N(C)S(=O)(=O)c1ccc(Cl)cc1,16.4µM*,-9.8%,-28.5,18.4µM*,?
O=C(NCCCN1CCCC1)c1ccc2c(Cl)c3c(nc2c1)CCCC3,?,23.1µM*,nt,14.6µM*,18.4µM*
C=CCn1c(=NC(=O)c2ccco2)sc2cc(C(=O)OC)ccc21,?,-0.7%,3.2,?,-9.1%
S=C(NCCC(c1ccccc1)c1ccccc1)Nc1ccccc1Cl,?,-0.1%,2.5,?,-10.6%
O=C(N/N=C/c1cccc(Oc2ccc([N+](=O)[O-])cc2[N+](=O)[O-])c1)c1cncc(Br)c1,?,11.2µM*,-4.0,18.4µM*,?
Cn1cc(CN2CCCCC2CO)c(-c2ccc(Oc3ccccc3)cc2)n1 (centres undefined),?,?,?,?,-26.8%
COc1cc(OC)cc(-c2c(C#Cc3ccsc3)c3cc(-c4ccc(OC)c(OC)c4)ccc3n2C)c1,-9.3%,0.0%,24.1,-15.4%,-0.2%
O=c1oc(CCCO)cc2ccc(C#Cc3ccsc3)cc12,?,4.9%,-7.5,18.4µM*,2.0%
Nc1scc2c(C(=O)N/N=C/c3ccc(Cl)cc3)nn(-c3ccccc3)c(=O)c12,8.2µM*,-1.7%,-19.0,7.31µM*,-0.9%
Cc1ccc(S(=O)(=O)N(C)c2ccc(C(=O)Nc3cccc(C)n3)cc2)cc1,?,-13.4%,i,?,1.5%
CN(C)C(=O)c1ccc(-c2cncnc2NCCN2CCOCC2)cc1,-1.9%,nt,nt,-20.9%,nt
O=C(NCCc1csc(-c2ccccc2)n1)c1ccco1,18.4µM*,-3.2%,?,?,2.5%
OCc1ccccc1-c1cnc2sc(NCc3ccc(F)cc3)nn12,?,-3.5%,1.0,?,3.3%
CCOc1cc(S(=O)(=O)NCc2ccc(OC)cc2)c(OCC)cc1-n1cnnn1,4.11µM*,8.91µM*,27.7,2.06µM*,12.6µM*
COc1ccccc1/C=C(/NC(=O)c1ccccc1)C(=O)NCCN1CCOCC1,15.4%,2.5%,-6.3,-17.8%,13.1%
CNC(=S)N/N=C(\C)c1ccc(C(C)(C)C)cc1,-5.9%,-2.6%,-13.1,-0.8%,-1.2%
CCCCn1c(N)c(N(CCOC)C(=O)c2cc(S(=O)(=O)N3CCCCC3)ccc2C)c(=O)[nH]c1=O,-25.7%,11.4%,-4.3,-17.6%,10.6%
O=C(CSc1nc(=O)n(CCN2CCOCC2)c2c1CCC2)Nc1ccc(Cl)c(Cl)c1,-24.9%,nt,nt,?,nt
CCOC(=O)C(CC)Sc1ccc2nnc(-c3ccc(F)cc3)n2n1 (centres undefined),20µM*,nt,nt,?,nt
COc1ccc(S(=O)(=O)Cc2ccc(C(=O)NCc3ccc(C)cc3)o2)cc1,-12.6%,-11.6%,-16.8,23.1µM*,5.1%

# Compound activity from PubChem.
